Results as given in the supplement of paper PMC11219838.
A number with no mark means an inactive call.

Test system: Meloidogyne hapla J2
Assay: proportion of mobile M. hapla J2 relative to DMSO control (fraction of DMSO control); higher = more viable, less nematicidal, active = 0.7 or less
Conditions: 60 µM; 5 days; temperature: 20 °C
Summary of the method: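 Compound was pinned to 60 µM final (0.6% v/v DMSO) into 96-well wells, each holding about 25 M. hapla J2 in distilled water. Plates were sealed and shaken for 5 days at 20 °C and 200 rpm, then given 2 µL 1 M NaOH per well. Microscopic mobility scores were normalised to the mean of the plate's own DMSO wells, eight per plate, with two biological replicates averaged.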

| Compound | proportion of mobile M. hapla J2 |
| --- | --- |
| N#Cc1ccc(CSc2nnc(-c3ccco3)o2)cc1 | 0.607 (active) |
| COc1ccc(-c2noc(-c3ccc(Cl)cc3)n2)cc1 | 0.983 |
| Cc1ccc(-c2noc(CSc3nc4ccccc4[nH]3)n2)cc1 | 1.05 |
| CC(=O)c1cccc(NC(=O)CSc2nnc(-c3ccccc3)o2)c1 | 0.937 |
| CCCC(=O)Nc1ccccc1-c1nc(-c2ccncc2)no1 | 0.99 |
| COc1ccc(-c2nnc(SCc3cccc(C#N)c3)o2)cc1 | 0.785 |
| c1ccc(-c2noc(CSc3nc4ccccc4[nH]3)n2)cc1 | 1.05 |
| CCOc1cc(-c2nc(-c3ccccc3C)no2)cc(OCC)c1OCC | 0.821 |
| CCc1ccc(OCc2nc(-c3cccc(OC)c3)no2)cc1 | 0.74 |
| COc1ccc(-c2noc(C34CC5CC(CC(C5)C3)C4)n2)cc1 | 1.04 |
| CCOc1cc(C#N)ccc1OCc1nc(-c2cccs2)no1 | 1.07 |
| CCCC(=O)Nc1ccccc1-c1nc(-c2ccccn2)no1 | 0.965 |
| Cc1ccccc1OCc1nc(-c2cccs2)no1 | 0.753 |
| CCOc1ccccc1-c1nc(-c2ccc(F)cc2)no1 | 1.06 |
| Clc1ccc(CSc2nnc(-c3ccccc3)o2)c(Cl)c1 | 1.03 |
| O=C(CSc1nnc(-c2ccc(Br)cc2)o1)NC1CCCC1 | 0.944 |
| CCc1nnc(NC(=O)CSc2nnc(-c3cccc(C)c3)o2)s1 | 0.815 |

| Compound | proportion of mobile M. hapla J2 |
| --- | --- |
| Cc1cccc(OC(C)c2nc(-c3cccnc3)no2)c1 (centres undefined) | 0.994 |
| Clc1ccc(-c2noc(-c3cccnc3)n2)cc1 | 1 |
| Cc1ccc(OCc2nc(-c3ccncc3)no2)c(Br)c1 | 0.993 |
| Cc1cccc(-c2nnc(SCC(=O)Nc3ccccc3F)o2)c1 | 0.753 |
| N#Cc1ccc(OCc2nc(-c3cccs3)no2)cc1 | 0.908 |
| O=C(CSc1nnc(-c2cccc(Cl)c2)o1)Nc1ccccc1 | 0.813 |
| COc1cccc(-c2nnc(SCC(=O)Nc3ccccc3)o2)c1 | 1.03 |
| Cc1cc(OCc2nc(-c3cccnc3)no2)c(C)cc1Br | 0.771 |
| CN(C)C(=O)c1ccccc1-c1nc(-c2ccc(Cl)cc2)no1 | 0.963 |
| COc1cccc(-c2noc(COc3ccc(Br)cc3)n2)c1 | 0.942 |
| COc1ccc(Cl)cc1-c1noc(COc2ccc(Cl)cc2)n1 | 0.964 |
| COC(=O)c1ccc(CSc2nnc(-c3ccncc3)o2)cc1 | 0.999 |
| Cc1cccc(-c2noc(-c3cccc(Br)c3)n2)c1 | 0.87 |
| COc1cccc(-c2noc(-c3cccc(F)c3)n2)c1 | 1.01 |
| COc1cccc(-c2nc(-c3ccc(Cl)cc3)no2)c1 | 1.04 |
| O=C(CSc1nnc(-c2ccc(Cl)cc2)o1)NC1CC2CCC1C2 (centres undefined) | 0.693 (active) |
| COc1ccc(-c2noc(COc3ccc(C(C)(C)C)cc3Br)n2)cc1 | 0.82 |
